From PubChem
Shown are actives, neighbours in structure and some others; about 1.8% of the full set was active somewhere.
USP7 inh: inhibitors of human USP7 deubiquitinase. Q93009. purified USP7, Ub-rhodamine cleavage fluorescence. inhibition, % at 20 µM. 47,000 tested, 0.3% active
USP10 block: blocks human USP10 ubiquitin-rhodamine cleavage; Q14694; purified USP10, Ub-rhodamine fluorescence, 60 min; inhibition, % at 20 µM; 47,000 tested, 1.1% active; AID 1645856
UCHL1 inh: blocks human UCHL1 ubiquitin-rhodamine cleavage | inhibition, % at 20 µM | purified UCHL1, Ub-rhodamine cleavage fluorescence | P09936 | 47,000 tested, 0.2% active | AID 1645859
Target sequence (P09936 whole entry, looked up): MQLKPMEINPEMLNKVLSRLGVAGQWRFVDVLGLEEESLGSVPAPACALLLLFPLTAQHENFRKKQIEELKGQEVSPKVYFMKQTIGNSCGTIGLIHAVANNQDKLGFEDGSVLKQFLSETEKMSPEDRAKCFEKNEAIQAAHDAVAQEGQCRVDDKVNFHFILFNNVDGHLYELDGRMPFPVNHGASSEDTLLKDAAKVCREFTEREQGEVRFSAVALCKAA
OTUD3 inh: blocks human OTUD3 ubiquitin-rhodamine cleavage; purified OTUD3, Ub-rhodamine fluorescence, 2 h; Q5T2D3; 47,000 tested, 0.7% active; inhibition, % at 25 µM; AID 1645858
* = called active by the depositor; nt = no result given. Cut-off read from the data, not from the text of the source: active = inhibition above about 30%; inactive = the rest.

SMILES	USP7 inh	USP10 block	UCHL1 inh	OTUD3 inh
Cc1cc(C)n2nc(CN(C(=O)c3ccco3)c3ccccc3Cl)nc2n1	-1	-2	-2	0
CC(C)N1C(=O)c2cccnc2Sc2cc(NC(=O)CCc3ccccc3)ccc21	-38	-7	-35	-38
COc1ccc([N+](=O)[O-])cc1NC(=O)COC(=O)c1ccc2[nH]c3c(c2c1)CCCC3	12	50*	11	62*
COc1cc(NC(=O)Cn2c(=O)n(-c3ccc(CC(=O)NC4CCCC4)cc3)c(=O)c3ccccc32)cc(OC)c1	17	24	-1	43*
O=C(c1snc2c(=O)n(Cc3ccccc3)c(=O)[nH]c12)N1CCOCC1	-25	-4	-2	0
CC1CCCN(S(=O)(=O)c2nn(Cc3cccc(C#N)c3)cc2C(=O)O)C1 (stereo not given)	-2	0	-3	-3
Cc1cccc(OCCn2c(CCNC(=O)C3CCCCC3)nc3ccccc32)c1	-6	32*	0	14
CCCCCCCC/C=C\CCCCCCCC(=O)O	5	13	1	-2
CCOc1ccnc2c1c(=O)n(CC(=O)NC1CCCCC1)c(=O)n2C	-1	-5	-3	-2
COc1ccccc1CNC(=O)Cn1cnc2c(-c3ccccc3)csc2c1=O	15	40*	5	8
Cc1cccc(C(=O)NC(Cc2ccccc2)c2nc3ccccc3n2C)c1 (stereo not given)	6	3	1	14
COc1cccc2c1OCC(NS(=O)(=O)c1ccc(NC(C)=O)cc1)C2 (stereo not given)	0	0	-1	-7
COc1cccc(NC(=O)CCc2nnc3n(CCCOC(C)C)c(=O)c4ccccc4n23)c1	nt	4	4	37*
O=C(O)c1cccc(NC(=O)C(Sc2cccc(NC(=O)c3cccc(Cl)c3)c2)c2ccccc2)c1 (stereo not given)	-5	46*	4	3
CCC/C=C\C#CC/C=C\CCCCCCCC(=O)O	59*	6	69*	58*
Cc1cc2c(cc1CCc1cc3c(cc1C)OCO3)OCO2	2	3	-1	0
Cc1ccc(C(=O)Nc2c(C(=O)N3CCN(c4ccccc4)CC3)[nH]c3ccccc23)cc1	-4	4	3	46*
CC1(c2ncc(CNC(=O)c3cnn4cccnc34)cn2)CCCCO1 (stereo not given)	0	1	0	0
COc1ccc(C(=O)CCN2CCOCC2)cc1[N+](=O)[O-]	-1	2	5	36*
Cn1cc2c(n1)c(=O)n(Cc1ccc(F)cc1)c(=O)n2CC(=O)NCc1ccccc1	4	5	1	11
COc1ccc2c(CCN=C(NC(C)=O)Nc3nc(C)cc(C)n3)c[nH]c2c1	34*	-1	2	2
CO[C@H]1CC[C@H](O)c2c1oc1c3c4c(c(O)c1c2=O)-c1c(cc2c(Cl)c(C)n(N)c(=O)c2c1O)C[C@@H]4OCO3	3	23	10	44*
COc1ccc(C(=O)CN2C(=O)N(c3cccc(C)c3)S(=O)(=O)c3ccccc32)cc1	5	6	-1	-4
O=C(CSc1nc(C(F)(F)F)cc(=O)[nH]1)NCc1ccccc1	3	3	0	-4
Cc1nc(C(=O)NC2(O)C(=O)c3ccccc3C2=O)cs1	-94	27	29	5
SMILES	USP7 inh	USP10 block	UCHL1 inh	OTUD3 inh
CCCCCCCCCC(CCCCCCCCCC(=O)O)O[C@H]1O[C@@H](COC(C)=O)[C@H](O)[C@@H](OC(=O)CC(=O)O)[C@H]1O (stereo not given in full)	-43	41*	2	21
O=C(Cc1ccc(-n2c(=O)c3ccccc3n(CC(=O)Nc3ccc(Cl)cc3Cl)c2=O)cc1)NCc1ccco1	14	46*	2	3
CCCC(=O)Oc1cn(CCCN2CCCC2=O)c2nc(CCC)n3c4ccccc4nc3c12	-73	-5	-89	-157
CCn1cc2c(n1)c(=O)n(Cc1ccccc1)c(=O)n2CC(=O)Nc1ccc(C)cc1C	30*	30*	4	9
CC1(C)OC2=C(C(=O)c3cc(O)cc(O)c3C2=O)c2cc(CO)c(O)cc21	-24	-4	17	21
O=c1c(OC2O[C@H](CO)[C@H](O)[C@H](O)[C@H]2O)c(-c2ccc(O)cc2)oc2cc(O)cc(O)c12 (stereo not given in full)	-28	-1	3	34*
Cc1cccc(-n2nc(C)c3c2NC(=O)CC3C(=O)c2cc3ccccc3o2)c1C (stereo not given)	-9	-1	-3	-4
CCOc1ccc(-c2cc3nc(C4CCN(C(=O)OC(C)(C)C)CC4)c(C(=O)Nc4cc(F)ccc4F)cn3n2)cc1	9	2	-6	31*
Cc1ccc(-n2nc(C(=O)Nc3ccc(C)cn3)c3ncn(C)c(=O)c32)cc1	30	31*	14	36*
COc1cc(OC)c(NC(=O)Cn2c(=O)n(-c3ccc(CC(=O)NCC4CCCO4)cc3)c(=O)c3ccccc32)cc1Cl (stereo not given)	4	0	4	-4
CC(C)CCN1[C@H]2CCN(C(=O)c3ccncc3)CC[C@@H]2Oc2ccccc2S1(=O)=O	-11	-5	0	-13
Cc1ccc2c(c1)c(=O)c(C(=O)c1ccccc1)cn2CC(=O)Nc1ccc2c(c1)OCCO2	17	26	4	-6
COc1ccccc1S(=O)(=O)N1CCCC(c2nn(C)c3nccnc23)C1 (stereo not given)	-4	2	-5	2
O=C(Nc1cccc(F)c1)Nc1cccc(-c2nnc(-c3ccccc3)o2)c1	10	32*	4	22
CCCCN1CC(C(=O)Nc2ccc(C(=O)Nc3ccc(C(N)=O)cc3)cc2)CC1=O (stereo not given)	7	41*	2	-1
CCCc1nnc(NC(=O)c2cc(-c3ccccc3O)n[nH]2)s1	16	54*	4	3
Cc1cc(=O)n2[nH]c(C(c3ccccc3)c3ccccc3)nc2n1	4	6	1	-3
CCCCCCCc1cc(OC(=O)c2c(CCCCCCC)cc(O)cc2O[C@@H]2O[C@H](CO)[C@H](O)[C@H](O)[C@H]2O)cc(O)c1C(=O)O	100*	100*	69*	100*
O=C(CN1CCCCCC1)Nc1cc([N+](=O)[O-])ccc1Cl	-1	4	0	0
O=C(NC1CCCC1)C1CC(=O)N(c2cccc(-c3noc(-c4cccs4)n3)c2)C1 (stereo not given)	1	45*	4	0
COc1ccccc1-n1ccn2cc(-c3ccc4c(c3)OCO4)nc2c1=O	11	0	2	4
CCN1CCN(C2(CNC(=O)c3ccc(OC)cc3)CCCCC2)CC1	3	-3	0	17
